Screening results from PubChem BioAssay.
Only some compounds are listed: those with a hit (about 2.3% of all), similar ones and a draw of the others.
Tau ThT inhib – blocks human tau fibril formation measured by thioflavin T | Potency, µM (top dose mostly 57.4 µM), without a hit: at the top dose activity, negative = inhibition, hits mostly inhibitors | P10636 | AID 1460 | hit rate 2.1% among 270,000 | recombinant tau K18 P301L, heparin-induced fibrillization, ThT fluorescence; note: potency is the fitted concentration of half-maximal effect; nearly all actives have a fitted effect of over 55% in size
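Heparin-induced fibrillization of the P301L-mutant K18 repeat-domain fragment of human tau was followed by ThT binding in quantitative high-throughput format.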
USP1-UAF1 inh – USP1/UAF1 (human) deubiquitinase inhibition. recombinant USP1/UAF1, Ub-Rhodamine cleavage fluorescence. Potency, µM (highest dose often 57.1 µM), for the others: at the highest dose activity change, negative = inhibition, hits mostly inhibitors. hit rate 0.23% among 390,000. O94782; note: potency is the fitted concentration of half-maximal effect; nearly all actives have a fitted effect of over 60% in size
Target sequence (O94782 whole entry, looked up): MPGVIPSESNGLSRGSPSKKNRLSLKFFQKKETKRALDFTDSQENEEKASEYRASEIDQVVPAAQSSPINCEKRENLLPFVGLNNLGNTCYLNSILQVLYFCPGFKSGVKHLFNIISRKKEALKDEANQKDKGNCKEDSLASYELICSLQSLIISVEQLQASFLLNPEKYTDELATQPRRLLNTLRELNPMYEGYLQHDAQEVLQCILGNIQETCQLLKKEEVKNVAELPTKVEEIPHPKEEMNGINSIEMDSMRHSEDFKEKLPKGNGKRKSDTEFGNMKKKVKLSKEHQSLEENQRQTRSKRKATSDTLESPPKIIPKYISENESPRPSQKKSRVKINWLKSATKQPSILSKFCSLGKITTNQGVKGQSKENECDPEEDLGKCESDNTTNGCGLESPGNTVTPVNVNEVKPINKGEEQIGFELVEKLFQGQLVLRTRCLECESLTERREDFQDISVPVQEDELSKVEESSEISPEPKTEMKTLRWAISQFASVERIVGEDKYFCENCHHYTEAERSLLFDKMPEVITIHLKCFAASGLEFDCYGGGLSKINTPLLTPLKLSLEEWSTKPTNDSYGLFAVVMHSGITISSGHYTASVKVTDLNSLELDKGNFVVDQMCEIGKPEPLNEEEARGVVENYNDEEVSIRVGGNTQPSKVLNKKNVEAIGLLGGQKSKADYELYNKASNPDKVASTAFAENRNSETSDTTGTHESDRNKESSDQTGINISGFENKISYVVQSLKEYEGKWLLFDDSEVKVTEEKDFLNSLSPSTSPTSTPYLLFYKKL
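1 nM enzyme complex + cpd, 15 min RT; start with Ub-Rho 150nM final; kinetic fluorescence ex 480/em 540, 6 reads q60 s. Buffer 50mM HEPES pH 7.8, 0.5mM EDTA, 0.1 mg/ml BSA, 1mM TCEP, 0.01% Tween-20.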
Tau fluor counter – counter-screen for tau fibril formation inhibitors; hit rate 0.93% among 280,000; tau K18 P301L (four-repeat tau fragment) Alexa594 fluorescence, heparin fibrillization; Potency, µM (series often up to 57.7 µM), inactives show at the top dose activity change, negative = decrease; note: potency is the fitted concentration of half-maximal effect; nearly all actives have a fitted effect of over 55% in size
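Human K18 P301L tau (15 uM unlabeled plus 0.24 uM Alexa 594-labeled, final) in 100 mM sodium acetate pH 7 was mixed with compound and 20 uM heparin and incubated 6 hr at 37 C.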
FBPA coupling cs – coupling enzyme interference in Giardia aldolase counter-screen. coupling enzyme system counterscreen, AmpLite Red fluorescence. activity change, negative = inhibition, % at 58.2 µM, hits read low. hit rate 0.67% among 290,000; in the data active = activity change below about -30%
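Counterscreen lacking aldolase: glyceraldehyde-3-phosphate coupling-enzyme reagent preincubated 10 min at RT with compound (at 57.5 uM final), then substrate/coupling system with AmpLite Red added; fluorescence read at 525/598 nm after 20 min RT.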
Tau fibril FP – inhibitors of human tau fibril formation; hit rate 0.39% among 280,000; K18 P301L tau heparin fibrillization, Alexa594 FP, 6 h; Potency, µM (titrated, usually from 57.7 µM), for the others: top-dose activity, negative = inhibition, hits mostly inhibitors; P10636; note: potency is the fitted concentration of half-maximal effect; nearly all actives have a fitted effect of over 55% in size
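Recombinant K18 P301L […], labeled with Alexa 594 at 0.24 uM over 15 uM unlabeled; heparin inducer 20 uM final; 37 C, 6 hr; FP endpoint.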
* marks the source's active call; other numbers are inactive results; ? = inconclusive; · = not tested or not shown; [ ] = another dose, or the depositor's remark. Unless noted, calls come from the whole dose curve; as a rule, active = well fitted curve in the direction sought with a large enough effect; inconclusive = small, poorly fitted or top-dose-only effect, or another doubt; inactive = no such curve, though single readings can be large; an effect the other way counts as inactive or inconclusive. % is set by controls: 0 for no effect and ±100 for the full control effect.

SMILES	Tau ThT inhib	USP1-UAF1 inh	Tau fluor counter	FBPA coupling cs	Tau fibril FP
Cc1ccc(NC(=O)Cn2cc(S(=O)(=O)N3CCCC3)c(S(=O)(=O)N3CCCC3)c2)cc1F	-1.1%	?	-27.3%	·	-19.2%
Cc1ccccc1N1C(S)=C(C#N)C(=O)NC1c1ccco1 (centres undefined)	25.1µM*	-5.5%	-21.6%	-23.9	?
CCOc1c(OC(C)=O)ccc(/C=C/c2ccc3cccc(OC)c3n2)c1[N+](=O)[O-]	5.62µM*	-19.2%	?	0.1	?
ClC(Cl)(c1nnnn1-c1ccccc1)c1nnnn1-c1ccccc1	11.2µM*	?	-14.4%	2.3	31.6µM*
CCc1ccc(C(=O)CSC2=C(C#N)C(c3ccco3)C(C(C)=O)=C(C)N2)cc1 (centres undefined)	?	·	?	-6.4	10.3%
CCOc1ccc(CCNC(=O)CCn2c(=O)c3cccn3c3ccc(F)cc32)cc1	-0.3%	-18.2%	-14.3%	·	-9.9%
CCOC(=O)c1ccc(NC(=S)NCCc2ccccc2)cc1	?	-15.6%	?	-1.0	1.9%
Cn1c(SCC(=O)Nc2nccs2)nnc1-c1ccccn1	·	-14.5%	·	2.6	·
Cc1cccc(Cn2c(SCc3ccc(C(=O)NCc4cccs4)cc3)nc3ccncc32)c1	6.7%	-1.8%	-24.0%	·	3.1%
CCOC(=O)CNC(=O)CC(c1cc(OC)c(OC)c(OC)c1)N1Cc2ccccc2C1=O (centres undefined)	13.6%	-22.4%	4.3%	·	-1.6%
O=c1oc2ccccc2c(O)c1Cc1cc(Cl)c2cccnc2c1O	14.1µM*	-24.8%	?	-1.3	?
O=C(NCc1ccc2[nH]c3c(c2c1)CCCC3)c1ccc(S(=O)(=O)N2CCOCC2)cc1	-15.0%	-10.7%	?	-0.7	12.8%
CN(C)c1ccc(NC(=O)c2cnsn2)cc1	10µM*	1.3%	-20.9%	1.0	-2.5%
Oc1ccc(/C=C/c2nc(-c3ccccc3O)n(-c3ccccc3)n2)cc1	?	-23.2%	31.6µM*[quencher]	-6.3	?
Cc1ccc(S(=O)(=O)/N=C2/C=C(Sc3ncn[nH]3)C(=O)c3ccccc32)cc1	3.55µM*	1µM*	?	-54.9*	14.1µM*
O=C(NCCNCCO)C1(C(F)(F)F)CC(CCc2ccccc2)CCCO1 (centres undefined)	·	·	·	0.7	·
CCOc1ccc(NC(=S)NCc2ccc3[nH]c(C)cc3c2)cc1	?	-15.0%	20µM*[quencher]	-0.8	?
Nc1cccc2c(O)cc(S(=O)(=O)O)cc12	·	25.1µM*	·	·	·
O=c1[nH]c2cccc(Cl)c2c2ccccc12	·	-21.7%	·	·	·
CCS(=O)(=O)Nc1ccc(C2=NN(S(=O)(=O)CC)C(c3cccs3)C2)cc1 (centres undefined)	·	-22.0%	·	·	·
COc1ccc(-c2cn[nH]c2-c2ccc(OC)cc2O)cc1	·	-2.8%	·	3.3	·
COc1ccc(/C=C2/CCCC(C(=O)C(F)(F)F)=C2O)cc1OC	?	-8.2%	-11.1%	3.3	-3.9%
COc1ccc(O)c(N)c1	4.47µM*	·	12.6µM*[quencher]	-29.0	11.2µM*
Cc1cccc(CCNC(=O)C2CCCN(c3cnccn3)C2)c1 (centres undefined)	·	-29.0%	·	2.3	·
COc1ccc(CC(=O)Nc2ccc3nc(Nc4cccc(Cl)c4)cc(C)c3c2)cc1	?	-16.7%	4.47µM*[quencher]	·	?
SMILES	Tau ThT inhib	USP1-UAF1 inh	Tau fluor counter	FBPA coupling cs	Tau fibril FP
Cc1ccc2c(c1)C(=O)OC(C(=O)Nc1ncc(Cc3ccccc3Cl)s1)C2 (centres undefined)	4.9%	-15.8%	4.8%	·	0.3%
O=C(CSc1nc(-c2ccc(F)cc2)[nH]c1-c1ccccc1)Nc1ccccc1	5.9%	?	?	·	?
COC(=O)c1cn(CC(=O)N2C(C)CCCC2C)c2ccccc12 (centres undefined)	-4.3%	-8.1%	-4.9%	3.6	-2.2%
O=c1oc2cc(O)ccc2cc1-c1nc2c(s1)CCc1ccccc1-2	-8.6%	241.7%	11.2µM*[quencher]	-14.1	-18.6%
COc1ccc2c(c1)CCc1sc(NC(=O)c3ccc(Cl)cc3)nc1-2	11.2µM*	-21.9%	8.91µM*[quencher]	·	?
Cn1cc(C(C[N+](=O)[O-])c2ccccc2)c2ccccc21 (centres undefined)	·	-13.9%	·	-0.9	·
Cc1cc(C)cc(C(=O)Nc2cccc(NC(=O)c3ccco3)c2)c1	·	-3.2%	·	·	·
O=S(=O)(Nc1cc(F)ccc1F)c1ccc2[nH]c3c(c2c1)CCCCC3	-7.8%	-15.8%	12.6µM*[quencher]	·	?
O=C1C(Nc2ccccc2)=CC(=O)c2ncccc21	14.1µM*	·	?	-24.5	?
CC1CCN(c2ccc(NC(=S)NC(=O)c3ccc(-c4cccc([N+](=O)[O-])c4)o3)cc2)CC1	2µM*	-10.6%	?	1.4	-4.2%
COC1=CC(=O)C=C(OC)C1=O	10µM*	-7.4%	?	-81.3*	22.4µM*
CCN1CCN(c2ccc(NC(=O)CCc3c(C)nc4c(-c5ccc(F)cc5)c(C)nn4c3C)cc2)CC1	?	-12.0%	17.8µM*[quencher]	-2.7	2.3%
NS(=O)(=O)c1ccc(NS(=O)(=O)c2ccc3c(c2)OCCO3)cc1	·	-2.0%	·	3.3	·
CO[C@H]1COC(=O)[C@@H](CCSC)NC(=O)C/C=C\[C@@H](C)[C@H](OC)COC(=O)[C@@H](OCc2ccccc2)/C=C\[C@@H]1C	-8.9%[11.5 µM]	·	-12.0%[11.6 µM]	0.7	-1.3%[11.6 µM]
CCn1cc2nc(SCC(=O)Nc3ccc(OC)c(OC)c3)n(Cc3ccc(Cl)cc3)c(=O)c2n1	?	-24.1%	?	·	1.9%
Cc1ccccc1CSc1cn(CCNC(=O)c2cccs2)c2ccccc12	?	-7.1%	7.94µM*[quencher]	·	-16.7%
Cc1ccccc1CNC(=O)CCSCc1cnn(-c2ccccc2)c1-n1cccc1	?	-9.2%	-23.0%	·	-3.3%
COc1cccc(Nc2ccc3cc(S(=O)(=O)N4CCC(C)CC4)ccc3n2)c1	9.9%	-31.2%	5.01µM*[quencher]	·	?
O=C(Nc1ccc(CN2CCOCC2)cc1)c1cc2ccccc2o1	-9.6%	5.3%	-12.8%	0.4	-1.6%
CCC(CN(C)C)Oc1cc(NCc2ccccc2)c2ncn(C(C)C)c2c1 (centres undefined)	·	28.2µM*	·	·	·
COCCCNC(=O)c1cc2cc(Br)ccc2oc1=O	0.6%	1.5%	2.9%	0.2	-2.7%
Cc1[nH]n(-c2ccccc2)c(=O)c1C=Nc1ccc(S(=O)(=O)N=C(N)N)cc1	·	-32.0%	-14.5%	-0.9	-3.9%
